# Changes are numbered by the printed parent chain; changes in the protein carry UniProt numbers. The full ranking holds about 16,000 sequences; the median of “ka relative to ugcaugu” is about 0.096, and the highest 2% start at about 0.35. The sample holds the highest values, similar sequences and a random draw of the others, so the mix is not that of the screen.
# T1: RBFOX1 RRM RbFoxmut (Fox-RRM*) (Homo sapiens, UniProt Q9NWB1 109-208, R118D;E147R;N151S;E152T)
# T1 sequence: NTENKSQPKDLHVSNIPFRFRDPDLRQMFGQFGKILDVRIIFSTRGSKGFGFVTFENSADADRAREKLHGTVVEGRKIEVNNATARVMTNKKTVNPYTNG
# B1: UAACCGA (DNA:RNA)
# RNA: GGGAGACCGGAAUUCAGAUUGUCCUAACCGAUUAAAUCCCGUCGUAGCCACCA
# DNA 1: CAATCTGAATTCCGGTCTCCC
# DNA 2: TGGTGGCTACGACGGGATT
# B2: UGACGUC (DNA:RNA)
# RNA: B1 RNA with A26G, C29G, G30U, A31C
# DNA 1: CAATCTGAATTCCGGTCTCCC
# DNA 2: TGGTGGCTACGACGGGATT
# B3: UGGUAGU (DNA:RNA)
# RNA: B1 RNA with A26G, A27G, C28U, C29A, A31U
# DNA 1: CAATCTGAATTCCGGTCTCCC
# DNA 2: TGGTGGCTACGACGGGATT
# B4: UGCCGUU (DNA:RNA)
# RNA: B1 RNA with A26G, A27C, C29G, G30U, A31U
# DNA 1: CAATCTGAATTCCGGTCTCCC
# DNA 2: TGGTGGCTACGACGGGATT
# B5: CCAUGGC (DNA:RNA)
# RNA: B1 RNA with U25C, A26C, C28U, C29G, A31C
# DNA 1: CAATCTGAATTCCGGTCTCCC
# DNA 2: TGGTGGCTACGACGGGATT
# B6: AUCUUAC (DNA:RNA)
# RNA: GGGAGACCGGAAUUCAGAUUGUCCAUCUUACUUAAAUCCCGUCGUAGCCACCA
# DNA 1: CAATCTGAATTCCGGTCTCCC
# DNA 2: TGGTGGCTACGACGGGATT
# B7: UGAUGUC (DNA:RNA)
# RNA: B6 RNA with A25U, U26G, C27A, U29G, A30U
# DNA 1: CAATCTGAATTCCGGTCTCCC
# DNA 2: TGGTGGCTACGACGGGATT
# B8: UGAUGUG (DNA:RNA)
# RNA: B1 RNA with A26G, C28U, C29G, G30U, A31G
# DNA 1: CAATCTGAATTCCGGTCTCCC
# DNA 2: TGGTGGCTACGACGGGATT
# B9: UGAGAUG (DNA:RNA)
# RNA: B1 RNA with A26G, C28G, C29A, G30U, A31G
# DNA 1: CAATCTGAATTCCGGTCTCCC
# DNA 2: TGGTGGCTACGACGGGATT
# B10: AACUUAC (DNA:RNA)
# RNA: B6 RNA with U26A
# DNA 1: CAATCTGAATTCCGGTCTCCC
# DNA 2: TGGTGGCTACGACGGGATT
# B11: GCAUUGA (DNA:RNA)
# RNA: B1 RNA with U25G, A26C, C28U, C29U
# DNA 1: CAATCTGAATTCCGGTCTCCC
# DNA 2: TGGTGGCTACGACGGGATT
# B12: GCCAUGA (DNA:RNA)
# RNA: B6 RNA with A25G, U26C, U28A, A30G, C31A
# DNA 1: CAATCTGAATTCCGGTCTCCC
# DNA 2: TGGTGGCTACGACGGGATT
# B13: GGCAUGA (DNA:RNA)
# RNA: B6 RNA with A25G, U26G, U28A, A30G, C31A
# DNA 1: CAATCTGAATTCCGGTCTCCC
# DNA 2: TGGTGGCTACGACGGGATT
# B14: CGCAUGA (DNA:RNA)
# RNA: B6 RNA with A25C, U26G, U28A, A30G, C31A
# DNA 1: CAATCTGAATTCCGGTCTCCC
# DNA 2: TGGTGGCTACGACGGGATT
# B15: GCAUGAC (DNA:RNA)
# RNA: B6 RNA with A25G, U26C, C27A, U29G
# DNA 1: CAATCTGAATTCCGGTCTCCC
# DNA 2: TGGTGGCTACGACGGGATT
# B16: GCAGGAG (DNA:RNA)
# RNA: B6 RNA with A25G, U26C, C27A, U28G, U29G, C31G
# DNA 1: CAATCTGAATTCCGGTCTCCC
# DNA 2: TGGTGGCTACGACGGGATT
# B17: GCAUGAG (DNA:RNA)
# RNA: B6 RNA with A25G, U26C, C27A, U29G, C31G
# DNA 1: CAATCTGAATTCCGGTCTCCC
# DNA 2: TGGTGGCTACGACGGGATT
# B18: GGCAUAA (DNA:RNA)
# RNA: B6 RNA with A25G, U26G, U28A, C31A
# DNA 1: CAATCTGAATTCCGGTCTCCC
# DNA 2: TGGTGGCTACGACGGGATT
# B19: GUAUGAC (DNA:RNA)
# RNA: B6 RNA with A25G, C27A, U29G
# DNA 1: CAATCTGAATTCCGGTCTCCC
# DNA 2: TGGTGGCTACGACGGGATT
# B20: GUCAUGA (DNA:RNA)
# RNA: B6 RNA with A25G, U28A, A30G, C31A
# DNA 1: CAATCTGAATTCCGGTCTCCC
# DNA 2: TGGTGGCTACGACGGGATT
# B21: GGAUGAC (DNA:RNA)
# RNA: B6 RNA with A25G, U26G, C27A, U29G
# DNA 1: CAATCTGAATTCCGGTCTCCC
# DNA 2: TGGTGGCTACGACGGGATT
# B22: AUGAGAG (DNA:RNA)
# RNA: B6 RNA with C27G, U28A, U29G, C31G
# DNA 1: CAATCTGAATTCCGGTCTCCC
# DNA 2: TGGTGGCTACGACGGGATT
# B23: UAACUCA (DNA:RNA)
# RNA: B1 RNA with C29U, G30C
# DNA 1: CAATCTGAATTCCGGTCTCCC
# DNA 2: TGGTGGCTACGACGGGATT
# B24: CCUCUGC (DNA:RNA)
# RNA: B6 RNA with A25C, U26C, C27U, U28C, A30G
# DNA 1: CAATCTGAATTCCGGTCTCCC
# DNA 2: TGGTGGCTACGACGGGATT
# B25: GACAUAA (DNA:RNA)
# RNA: B6 RNA with A25G, U26A, U28A, C31A
# DNA 1: CAATCTGAATTCCGGTCTCCC
# DNA 2: TGGTGGCTACGACGGGATT
# B26: GCAUGAU (DNA:RNA)
# RNA: B6 RNA with A25G, U26C, C27A, U29G, C31U
# DNA 1: CAATCTGAATTCCGGTCTCCC
# DNA 2: TGGTGGCTACGACGGGATT
# B27: GCAUAGA (DNA:RNA)
# RNA: B1 RNA with U25G, A26C, C28U, C29A
# DNA 1: CAATCTGAATTCCGGTCTCCC
# DNA 2: TGGTGGCTACGACGGGATT
# B28: GCAUUUU (DNA:RNA)
# RNA: B6 RNA with A25G, U26C, C27A, A30U, C31U
# DNA 1: CAATCTGAATTCCGGTCTCCC
# DNA 2: TGGTGGCTACGACGGGATT
# B29: GCAUAAU (DNA:RNA)
# RNA: B6 RNA with A25G, U26C, C27A, U29A, C31U
# DNA 1: CAATCTGAATTCCGGTCTCCC
# DNA 2: TGGTGGCTACGACGGGATT
# B30: GCAUAAA (DNA:RNA)
# RNA: B6 RNA with A25G, U26C, C27A, U29A, C31A
# DNA 1: CAATCTGAATTCCGGTCTCCC
# DNA 2: TGGTGGCTACGACGGGATT
# B31: GCAUGAA (DNA:RNA)
# RNA: B6 RNA with A25G, U26C, C27A, U29G, C31A
# DNA 1: CAATCTGAATTCCGGTCTCCC
# DNA 2: TGGTGGCTACGACGGGATT
# Biological target: T1, RBFOX1 RRM RbFoxmut (Fox-RRM*)
# Assay: EMSA; HiTS-Eq, 1 nM pool, 10 min; buffer printed only for the single-RNA assays: 10 mM Tris pH 7.5, 150 mM NaCl, 3.4 mM EDTA, 0.001% NP-40, 30 C
# Conditions: tags: His6 N-terminal (pET28a); label: 5' 32P
# Summary of the method: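 Purified wild-type or mutant RbFox RRM at increasing concentrations was equilibrated with 1 nM of 5′-radiolabelled RNA carrying 7 randomized nucleotides for 10 min in 50 µL. Unbound RNA was separated by 8% native PAGE and sequenced. Relative association constants came from read-count changes of each RNA species compared with the control reaction, normalised to the cognate motif.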
row,Binder,binding signal
1,B1,0.0866 KA relative to UGCAUGU
2,B2,0.0923 KA relative to UGCAUGU
3,B3,0.163 KA relative to UGCAUGU
4,B4,0.113 KA relative to UGCAUGU
5,B5,0.0829 KA relative to UGCAUGU
6,B6,0.12 KA relative to UGCAUGU
7,B7,0.207 KA relative to UGCAUGU
8,B8,0.184 KA relative to UGCAUGU
9,B9,0.429 KA relative to UGCAUGU
10,B10,0.0902 KA relative to UGCAUGU
11,B11,0.178 KA relative to UGCAUGU
12,B12,0.134 KA relative to UGCAUGU
13,B13,0.624 KA relative to UGCAUGU
14,B14,0.871 KA relative to UGCAUGU
15,B15,0.603 KA relative to UGCAUGU
16,B16,0.0994 KA relative to UGCAUGU

row,Binder,binding signal
1,B17,0.771 KA relative to UGCAUGU
2,B18,0.117 KA relative to UGCAUGU
3,B19,0.219 KA relative to UGCAUGU
4,B20,0.2 KA relative to UGCAUGU
5,B21,0.124 KA relative to UGCAUGU
6,B22,0.16 KA relative to UGCAUGU
7,B23,0.1 KA relative to UGCAUGU
8,B24,0.0985 KA relative to UGCAUGU
9,B25,0.115 KA relative to UGCAUGU
10,B26,0.551 KA relative to UGCAUGU
11,B27,0.132 KA relative to UGCAUGU
12,B28,0.113 KA relative to UGCAUGU
13,B29,0.115 KA relative to UGCAUGU
14,B30,0.144 KA relative to UGCAUGU
15,B31,0.798 KA relative to UGCAUGU
